Screens as filed in PubChem BioAssay.
This excerpt belongs to a sample that is enriched for hits.
Pf Dd2 inh: blocks in vitro growth of P. falciparum Dd2; actives 4.3% (n = 120,000); Potency, µM (titrated, usually from 28.9 µM), without a hit: at the highest dose activity, negative = inhibition, most hits filed as inhibitors; P. falciparum Dd2 growth, SYBR Green, 72 h; AID 1347417; active = well fitted inhibition curve with a large enough effect;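 also: plate controls were DMSO vehicle for no effect and reference drug for full effect; nearly all actives have a fitted effect of over 65% in size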
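Infected erythrocytes (Dd2, 0.3% parasitemia, 2.5% hematocrit final) are added to compound in RPMI-1640/Albumax II medium, grown 72 h at 37C in low oxygen, then lysed with saponin/Triton-X containing SYBR Green and read by fluorescence.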
Starred values were filed as active, the others as inactive; i = inactive; [ ] = remark or other dose. Potency is read from the fitted curve at half-maximal effect.

SMILES | Pf Dd2 inh
CCn1cc(S(=O)(=O)N2CCCC(c3nc(-c4cnccn4)no3)CCNC(=O)CC2)cn1 (stereo not drawn) | i
O=C(Nc1ccc(Cl)cc1Cl)c1ccc2cncn2c1 | i
COc1ccc(NC(=O)c2cc3c(N(C)Cc4ccccc4)nc(C)cn3n2)cc1OC | i
Cc1ncoc1C(=O)N1CCCCCCn2c(nnc2-c2ccc(F)cc2)CC1 | i
COc1ccc(C(=O)NCCc2ncc(C)n2CC2CC2)cn1 | 8.0%
COc1cccc(CNC(=O)c2nnn3cc(C)[nH]c(=O)c23)c1 | -20.2%
Cc1cnc(C(=O)NC2C[C@H]3CC[C@@H](C2)N3C(=O)C2CCCCC2)cn1 (stereo partly drawn) | 21.1%
CCCOc1ccc(CNC(=O)CN2CC3CC(C2)[C@H]2CCCC(=O)N2C3)cc1 (stereo partly drawn) | -24.4%
CCc1ccc(C2c3c(-c4ccccc4O)n[nH]c3C(=O)N2Cc2ccncc2)cc1 (stereo not drawn) | 8.91µM*
CC(C)CC(=O)NC1CCN(c2cn[nH]c(=O)c2)CC1 | -11.3%
CCCN1CC(Oc2ccc(-c3noc(-c4cccnc4)n3)cc2)C1 | -11.1%
CCC(=O)N1CCc2cc(Br)cc(S(=O)(=O)CCC(=O)N3CCN(c4cc(C)ccc4C)CC3)c21 | -8.9%
CCOCCCNC(=O)C(c1ccccc1)N1Cc2ccccc2C1=O (stereo not drawn) | i
O=C1CC(c2ccccc2)N(C(=O)C2CC2)CCCN(C(=O)c2ccc3ccccc3n2)CCN1 (stereo not drawn) | -12.7%
CCOc1ccc(N2CC(NC(=O)Cc3cccs3)CC2=O)cc1 (stereo not drawn) | i
CCc1ccc(C(=O)N2CCC(OC3CCN(C)CC3)CC2)cc1 | i
CCn1c(CN2CCOCC2)nc2cc(NC(=O)c3ccc([N+](=O)[O-])cc3)ccc21 | -2.2%
Cc1ccc(NC(=O)c2nnn(Cc3ccccc3)c2N)cc1C | 5.9%
CCCNC(=O)N(C1CCOCC1)C1CCN(S(=O)(=O)c2ccccc2CC)CC1 | -22.1%
COc1cc(CN2CCCC(COc3ccccc3C(=O)N3CCCC3)C2)ccc1O (stereo not drawn) | i
Cc1cc(CN2CC(Oc3ccc(F)cc3F)C2)no1 | 5.2%[44.1 µM]
O=C1NC[C@@H](CCC(=O)N2CCc3ccccc32)N2C[C@@H](NS(=O)(=O)c3ccc(F)cc3)C[C@@H]12 | i
O=C1NCc2ccccc2CC12CCCN(Cc1cc(F)ccc1O)C2 (stereo not drawn) | 8.91µM*
CCOc1ccccc1NC(=O)c1c(NC(=O)c2ccccc2C)sc2c1CCC(C)C2 (stereo not drawn) | i
COc1cccc(-n2c(SCC(=O)c3ccc(Cl)cc3)nc3c([nH]c4ccccc43)c2=O)c1 | i
SMILES | Pf Dd2 inh
Cc1noc(C)c1S(=O)(=O)NC1CCc2nn(CC3CC3)c(=O)n2CC1 (stereo not drawn) | 23.5%
COc1ccc(NC(=O)c2oc3ccc4c(c3c2C)C(=O)CC(C)(C)O4)cc1OC | i
O=c1[nH]c(N2CCOCC2)nc2c1CCN(Cc1ccsc1)CC2 | i[5.79 µM]
CN(C)CCNC(=O)Cn1nc(N2CCN(c3ccccc3)CC2)ccc1=O | 51.3%
Cn1ncc(N2CCCC(CC(=O)Nc3ccc(F)c(F)c3)C2)cc1=O (stereo not drawn) | -17.8%
O=C(Nc1ccc2oc(-c3ccccc3F)nc2c1)c1ccccc1Cl | 3.98µM*
O=C(Nc1ccccc1)N1[C@H]2CC[C@@H]1c1cncnc1C2 | 8.5%
N#Cc1ccc(CN2CC(CNC(=O)Nc3ccccc3)C3(C2)CN(c2ccccc2)C3)cc1 (stereo not drawn) | i
COc1ccc(-c2nc3c(c(=O)[nH]2)CCN(C(=O)CSc2ccccc2)C3)cc1 | 4.47µM*
Cc1ccc(CNC(=O)c2noc(-c3ccc(C)cc3)n2)cc1 | 56.2%
COc1cccc(NS(=O)(=O)c2ccc3c(c2)[C@H]2C=CC[C@H]2[C@@H](c2ccccc2Cl)N3)c1 | 10µM*
Cc1ccc(C)c(N2CCN(C(=O)c3cn(CC(C)C)c(=O)c4c3c3ccccc3n4C)CC2)c1 | 2.51µM*
COc1cccc(-c2cn3c(n2)N(C(=O)Cc2ccsc2)CCC3)c1 | -2.0%
O=C(C1COc2ccccc2C1)N1CCC(Cc2noc(C3CC3)n2)CC1 (stereo not drawn) | -19.6%
CCn1nccc1C(=O)N1CCCC(COc2ccccc2C(=O)NC(C)C)C1 (stereo not drawn) | -0.7%
Cc1cccc(NC(=O)Cn2nc3n(c2=O)CCCCC3)c1 | 27.2%
COc1ccccc1CN1CCC(CNC(=O)c2cnn(-c3ccc(Cl)cc3)c2C2CCN(C(=O)OC(C)(C)C)CC2)CC1 | 1.26µM*
Cc1ccc(-n2c(C3CCN(C(=O)c4ccccc4F)CC3)n[nH]c2=O)cc1 | -20.0%
COC(=O)c1cc2sc(C)cc2n1Cc1cccc(OC)c1 | 10µM*
CN1CCC2(C1)CN(CC1CCOCC1)c1ccc(C(=O)NCC(F)(F)F)cc12 (stereo not drawn) | i
CN(C)c1ccc(C(=O)N2CCC[C@H]2c2nc(-c3ccccc3)no2)cc1 | -0.2%
COc1ccc(C(=O)NC2CCN(c3cc(C(F)(F)F)nc(C)n3)CC2)cc1 | 14.1µM*
Cc1ccc(C2NC(=O)N(CC(=O)NC3CCCC3)C3=C2C(=O)OC3)cc1 (stereo not drawn) | -21.2%
O=C(Nc1ccc(O)c(-c2nc3ccccc3o2)c1)c1cccs1 | 35.9%
COc1ccc(C(=O)N2CCN(C(=O)COc3ccc(C)cc3)CC2)cc1OC | 23.9%
SMILES | Pf Dd2 inh
O=C(NC1CCCCC1)[C@H]1O[C@H](CCN2CCN(Cc3ccccc3)CC2)CC[C@@H]1O | -2.4%[44.1 µM]
CCCCS(=O)(=O)c1oc(-c2ccc(F)cc2)nc1S(=O)(=O)c1ccccc1 | -23.7%
CC(=O)NC1(C)CN(c2cccc(C(F)(F)F)c2)C1 | -3.8%[44.1 µM]
CO[C@@H]1CO[C@H]2[C@@H]1OC[C@@H]2NC(=S)Nc1ccc(Cl)cc1 | 24.0%[44.1 µM]
CCN(CC)Cc1ccc2c(c1)CN(C(=O)COc1ccc(C)cc1)CCO2 | 2.82µM*
COC(=O)c1ccc2nc(C[C@@H]3C[C@@H](C(C)C)[C@H](CNC(=O)C4CCCCC4)C=C3C)[nH]c2c1 | 11.2µM*
COc1ccc(-c2cc(C(F)(F)F)nc(SCC(=O)NCCc3ccccc3)n2)cc1 | -15.1%
CCc1cccc(OCC(=O)Nc2ccc(S(=O)(=O)Nc3ncccn3)cc2)c1 | 0.1%
CCCC(=O)N1CCC(O)(c2ccccc2)[C@H](N2CCCC2)C1 (stereo partly drawn) | i[5.79 µM]
O=C(NCCc1cccnc1)C1CCCN(C2CCOCC2)C1 (stereo not drawn) | -20.7%
O=C1NC(=NC2CCCC2)C2(CCCN([S+](=O)([O-])c3cccs3)C2)N1c1cccnc1 (stereo not drawn) | -2.4%
CCOC(=O)C1CCCN(C(=O)c2cc3c(Cl)nc4ccccc4c3s2)C1 (stereo not drawn) | -16.0%
O=C(O)c1ccc(-c2cc(C(F)(F)F)ccc2Cl)cc1 | 4.6%[44.1 µM]
COc1ccc(CN2CCN(Cc3cc(=O)oc4cc(C)ccc34)CC2)c(OC)c1OC | -6.2%
CCc1ccc(-c2nn(CC(=O)NCc3ccccc3)c3c2cnc2ccc(F)cc23)cc1 | -1.0%
Cc1ccc(C)c(C(=O)CSc2nc3cc(C(=O)NC4CCCC4)ccc3c(=O)n2CC2CCCO2)c1 (stereo not drawn) | 10µM*
CCc1cc(N2CCC(NCCc3cccc(Cl)c3)CC2)nc(C)n1 | 11.2µM*
O=C(CCn1nnnc1CN1CCOCC1)N1CCN(c2nc3ccccc3s2)CC1 | -1.6%
